L929 necroptosis: blocks zVAD induced death of L929 cells. L929 zVAD necroptosis rescue, ATP luminescence, 24 h; with zVAD 60 µM. viability rescue, % at 10 µM. 220,000 compounds, 0.38% hits;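 active means activation, scaled between plate controls, above about 75%, limit read from the data; inactive means activation under that limit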
WT yeast gro inh: growth inhibition of WT yeast, mitochondrial fusion screen; 190,000 compounds, 2.1% hits; AID 1362; mitochondrial fusion phenotypic screen, WT strain; inhibition, % at 10 µM; in the data active means inhibition above about 58%; tested in S. cerevisiae
PERK inh: blocks human PERK kinase; inhibition, % at 5.6 µM; AID 1416; CHO PERK-DD fusion, SEAP luminescence translation reporter; Q9NZJ5; 220,000 compounds, 0.17% hits;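 active means inhibition above the mean inhibition of all tested compounds plus 3 SD, set separately per screening campaign, cut at about 2.9% in these data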;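 further: PERK kinase domain activated by AP20187 dimerizer at 100 nM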
Redox H2O2 prof: compounds producing H2O2 with reducing agent – biochemical, NIH compound library profiling, artefact control for MLSCN library redox annotation, primary screen. DTT-dependent redox cycling H2O2, phenol red/HRP absorbance; 100% = 100 µM peroxide control, 0% = buffer. activation, % at 10 µM. 200,000 compounds, 0.03% hits;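 active means activation of at least 50% relative to the plate's high and low controls in the primary single-dose screen; inactive means activation below 50%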;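 further: compound incubated with DTT at 0.8 mM final as the reducing agent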
PKD1 inh: blocks activity of human protein kinase D1. 200,000 compounds, 0.056% hits. inhibition, % (test concentration not listed). PKD1 kinase fluorescence polarization assay; in the data active means inhibition above about 50%
TNF death inh: TNF-alpha cell death inhibition in Jurkat FADD-/- cells; Jurkat FADD-/- TNF necroptosis rescue, ATP luminescence, 24 h; 0 = TNF only, 100 = no-TNF cells; activation (protection from cell death), % at 10 µM; 220,000 compounds, 0.068% hits;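 active means activation, meaning protection from cell death, of at least 50% relative to plate controls; inactive means activation below 50%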;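 further: necroptosis triggered by 40 ng/mL TNF-alpha added together with compound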
A number is an active result; n = inactive; x = no result shown. Shown are actives, neighbours in structure and some others; about 2.4% of the full set was active somewhere.

SMILES	L929 necroptosis	WT yeast gro inh	PERK inh	Redox H2O2 prof	PKD1 inh	TNF death inh
O=P1(Nc2ccc(F)cc2)COc2ccccc2OC1	n	n	n	n	n	n
C[C@H]1CC[C@H]2NCCN[C@H]2C1	n	x	3.1	x	x	n
CC(Cc1ccccc1Sc1ccc(O)cc1)N(C)C (stereo not given)	n	n	n	n	n	n
CN1CC2([N+](=O)[O-])CC=C(Cl)C([N+](=O)[O-])(C1)C2 (stereo not given)	n	n	n	n	n	n
c1ccc(CNc2c3c(nc4ccccc24)CCC3)cc1	n	x	n	x	x	n
O=c1[nH]c(=O)n(-c2ccccc2F)c(O)c1C=NCCC1=CCCCC1	n	n	n	n	n	n
CCC(=O)Nc1ccc(N2CCN(CC)CC2)c(Cl)c1	n	70	n	n	n	n
OCCNc1c2c(nc3ccccc13)CCCC2	n	65.5	n	n	n	n
CCCC(=O)Nc1ccc(N2CCN(CC)CC2)c(Cl)c1	n	n	n	n	n	n
O=P1(Oc2ccccc2)OCCCS1 (stereo not given)	n	x	n	x	x	n
CCCC/C(C)=C/[C@@H](NP(=O)(c1ccccc1)c1ccccc1)c1ccccc1	n	91	n	n	n	n
O=C(Nc1ccc(F)cc1)N1CC2CC(C1)c1cccc(=O)n1C2 (stereo not given)	n	73	n	n	n	n
O=c1c2ccccc2[se]n1-c1ccccc1	n	96.6	n	n	n	n
CCCCN1C(=O)NC(=O)C2(Cc3c(nc4c(C)cccn4c3=O)N3CCc4ccccc4C32)C1=O (stereo not given)	n	72	n	n	n	n
O=C1NC(=O)C(CCc2ccncc2)(Cc2cccc(Cl)c2Cl)C(=O)N1c1ccc(Br)cc1 (stereo not given)	n	74.5	n	n	n	n
CCC(=Nc1ccc(OC)cc1OC)c1c(O)n(C2CCCCC2)c(=O)[nH]c1=O	n	68	n	n	n	n
Cc1nn(Cc2ccccc2)c(C)c1C(=O)OCC(=O)NC1CCS(=O)(=O)C1 (stereo not given)	n	n	n	n	n	n
CNC(=O)Oc1ccc(N(C)C)cc1C(C)C	n	x	n	x	x	n
CCn1c(O)c(C(c2ccccn2)c2c(O)n(CC)c(=S)[nH]c2=O)c(=O)[nH]c1=S	n	97	n	n	n	n
CCCCN1C(=O)NC(=O)C2(Cc3c(nc4ccccn4c3=O)N3CCc4ccccc4C32)C1=O (stereo not given)	n	n	n	n	n	n
Cc1cccc(OP(=O)(Nc2ccc(F)cc2)Oc2cccc(C)c2)c1	n	61.0	n	n	n	n
COc1cc(/C=C2\C(=O)NC(=O)N(c3ccccc3)C2=O)cc(OC)c1O	n	n	n	n	n	n
COC(=O)C1CN(C#N)N(c2ccc(Cl)cc2)C12c1ccccc1-c1ccccc12 (stereo not given)	n	74.0	n	n	n	n
O=C(CCc1nc(-c2ccccc2F)no1)N1CCC2(CC1)OCCO2	n	n	n	n	n	n
O=C(N=Nc1c(O)[nH]c(=O)[nH]c1=O)C1COc2cc3ccccc3cc2O1 (stereo not given)	n	n	n	n	n	n
SMILES	L929 necroptosis	WT yeast gro inh	PERK inh	Redox H2O2 prof	PKD1 inh	TNF death inh
O=C(c1ccco1)c1cn(Cc2ccc(Cl)cc2)c2ccccc12	n	68.9	n	n	n	n
CSc1ccc(C(=O)C2CCCN(Cc3cccnc3)C2)cc1 (stereo not given)	n	n	n	n	n	n
COP(=O)(OC)C(NC(C)=O)C(Cl)(Cl)Cl (stereo not given)	n	n	n	n	n	n
CSc1ccc(C(=O)C2CCCN(Cc3cc4ccccc4[nH]3)C2)cc1 (stereo not given)	n	66	n	n	n	n
CCCCCCCCCOc1ccc2[nH]cc(CCN)c2c1	x	97	n	x	x	x
CC[n+]1c(SC)ccc2cc(OC)ccc21	n	70.9	n	n	n	n
C=CC[N+]1(C)C2CCC1CC(O)C2 (stereo not given)	n	n	n	n	n	n
Nc1ccc2c(c1)oc1ccccc12	n	n	3.6	n	n	n
CCCCCn1c(=O)c(C(=O)Nc2ccccc2S(N)(=O)=O)c(O)c2ccccc21	n	77	n	n	n	n

Compound activity: PubChem BioAssay, several laboratories
